# This excerpt belongs to a sample that is enriched for hits.
# Pf Dd2 growth: qHTS Primary assay for Inhibitors of Plasmodium falciparum Dd2 growth in vitro; P. falciparum Dd2 growth, SYBR Green, 72 h; Potency, µM (top dose mostly 28.9 µM), without a hit: at the highest dose activity, negative = inhibition, usual class: inhibitors; 120,000 compounds, 4.3% hits; AID 1347417, 2020; active means well fitted inhibition curve with a large enough effect;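 further: plate controls were DMSO vehicle for no effect and reference drug for full effect; nearly all actives have a fitted effect of over 65% in size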
#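 Readout: SYBR Green fluorescence, 485 nm excitation, 535 nm emission, after ~16 h lysis at 37C. Before that, Dd2-infected red cells (2.5% hematocrit) grew 72 h with compound, 29 uM top final concentration.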
# * hit, by the source's call; i = inactive; [ ] = remark or other dose. Potency means the concentration at half of the fitted maximal effect.
SMILES,Pf Dd2 growth
CCOC(=O)C1CCCN(C(=O)Cn2ncc3c4ccccc4n(C)c3c2=O)C1 (stereo unspecified),-23.5%
COc1cccc(C(=O)N2CCC(N3C[C@H](O)C[C@H]3C(=O)N3CC=C(c4ccccc4)CC3)CC2)c1,0.891µM*
Cc1noc([C@@H]2CN(C(=O)CCc3nc4ccccc4[nH]3)C[C@H]2C(N)=O)n1,14.0%
COc1ccc(NC(=O)CC2C(=O)N(c3ccc(OC)cc3)C(=O)N2C2CCCCC2)cc1 (stereo unspecified),i
CC(C)CN(CC1CN(C(=O)c2ccccc2Cl)CCO1)C(=O)c1cccc(F)c1 (stereo unspecified),-29.3%
COc1ccc(CN2CCc3oc(C)c(C(=O)N4CCN(C(C)=O)CC4)c3C2)cc1,-13.2%
O=C1NCCOCCCN(C(=O)COc2ccccc2)[C@H]2CCCC[C@@H]12,-18.1%
Cc1cccc(NC(=O)c2c(NC(=O)c3cccs3)sc3c2CCC(C)C3)c1 (stereo unspecified),33.7%
CCCN(C)c1nccnc1OC1CCN(C(=O)C(C)C)C1 (stereo unspecified),-23.6%
Cc1cccc(S(=O)(=O)c2cn(Cc3ccccc3)c3cc(N4CCC(C)CC4)c(F)cc3c2=O)c1,10µM*
Cc1ccc(NC(=O)O[C@@H]2CC[C@]3(C)C(CC[C@@H](O)[C@H]3CC(=O)N3CCCC3)[C@]2(C)CO)cc1 (stereo partly specified),i
CCOc1ccc(NC(=O)CSc2nc3c([nH]c4ccccc43)c(=O)n2-c2cc(C)cc(C)c2)cc1,i
CCCCSc1ncc(CN2CC[C@@]3(O)CCN(C(C)=O)C[C@H]3C2)cn1,-5.8%
Cc1ccccc1NC(=O)CN1C(=O)C(c2ccccc2)=NC12CCCCC2,i
CC(C)NC(=O)C[C@@H]1O[C@H](CNC[C@H]2O[C@@H](CC(=O)NC(C)C)[C@H](O)[C@@H]2O)[C@@H](O)[C@H]1O,33.8%
COc1ccc(CCc2nc3nccc(-c4ccc(F)cc4)n3n2)cc1OC,-10.8%
CN(C)C(=O)C1CN(C(=O)Nc2cc(F)cc(F)c2)CC12CCOCC2 (stereo unspecified),15.9%
O=C(Nc1ccc(-c2nnc3n2CCCC3)cc1)c1ccc2ccccc2n1,1µM*
COc1cc(NC(=O)C2CCN(S(=O)(=O)c3c(C)noc3/C=C/c3cccs3)CC2)cc(OC)c1,11.2µM*
Cn1cc(CN2CCN(C(c3ccccc3)c3ccccc3)CC2)cc1C#N,3.16µM*
O=C(c1ccc2c(c1)N(Cc1ccc(Cl)cc1)C(=O)c1ccccc1S2(=O)=O)N1CCC(Cc2ccccc2)CC1,-5.9%
O=C1Nc2ccc(-c3ccccc3F)cc2C(=O)N2C[C@@H](NS(=O)(=O)c3ccc(F)cc3)C[C@@H]12,i
CC(C)C12CN3CC(C(C)C)(CN(C1)C3c1ccccn1)C2=O (stereo unspecified),8.91µM*
Cc1ccc(CSc2nc3ccccc3c3nc(CCn4c(C)nc5ccccc54)nn23)cc1,3.2%
CCOc1ccccc1CN1C[C@@H](CO)[C@H](NC(=O)C2CC2)C1,7.94µM*
SMILES,Pf Dd2 growth
O=C(COc1ccc(-c2nnc3n2CCCC3)cc1)Nc1ccccc1,7.94µM*
COc1cccc(-c2ccccc2NC(=O)C2CCN(Cc3ccc(F)cc3)CC2)c1,7.94µM*
Cn1nc2n(c1=O)CCN(C(=O)c1cc(C3CC3)[nH]n1)CC2,i
Cc1ccc2nc(CN(C)Cc3cc(=O)c4cc(C(N)=O)ccc4[nH]3)[nH]c2c1,i
CC(=O)N1CCC(CC(=O)N2CCN(c3cc(-c4ccccc4)[nH]n3)CC2)CC1,12.0%
COCCNC(=O)[C@@H]1CCC[C@@H](NC(=O)c2ccccc2)CN(C)C(=O)C1,17.3%[44.1 µM]
CCOc1ccccc1NS(=O)(=O)c1c(-c2ccc(C)cc2)csc1C(=O)OC,10µM*
CCOc1ccc(CCNc2ncnc3onc(-c4ccc(Cl)cc4)c23)cc1OCC,i
O=C(C1CC1)N1CCc2nc(-c3ccc(Cl)cc3)nc(-c3ccccc3)c2C1,i
COc1cccc(-c2cc(C(=O)Nc3ccc(F)cc3)[nH]n2)c1,2.51µM*
CC(C)(C)CC(=O)Nc1ccc([C@@H](O)[C@H]2COCC(=O)N2Cc2ccc(F)cc2)cc1,i
Cc1ncc2c(n1)CCCN(CC(=O)NC1CC1)C2=O,34.7%
COCc1cn(C[C@H]2C[C@@H]3CCN2C[C@@H]3C(=O)NCc2ccccc2OC)nn1,-13.8%[44.1 µM]
COCCn1c(=O)c2c(n1Cc1ccccc1)CN(C(=O)COc1ccccc1)CC2,i
O=[S+]([O-])(c1ccccc1)N1CC2(COCCN(c3nccc(C(F)(F)F)n3)C2)C1,21.2%[44.1 µM]
COc1ccc(C(=O)NCCn2cccc2-c2nc(-c3ccccc3)no2)cc1,i
CCOc1ccc(NC(=O)Cn2c(-c3ccc(F)cc3)nc(C)c(CCO)c2=O)cc1,-17.0%
CCCNC(=O)N1CCCC(c2nn[nH]n2)C1 (stereo unspecified),26.3%
CS(=O)(=O)N1CCC(N2C(=O)C3(CCCCC3)C2c2ccncc2)CC1 (stereo unspecified),-2.7%
CC(C)N1CCC(CC(=O)N2CCn3nc(Cc4ccccc4)cc3C2)CC1,10µM*
CN1CCC(C(=O)N2Cc3ccccc3CC3(CCN(Cc4ccccn4)C3)C2)CC1 (stereo unspecified),-20.7%
CNC(=O)c1cccc(-c2cnc(Nc3cccc(C(F)(F)F)c3)c3c2CCO3)c1,i
Cc1ccc(-c2cc3c(=O)n(CCNC(=O)Cc4c[nH]c5ccccc45)ccn3n2)c(C)c1,10µM*
CNC(=O)N1C[C@@H](CN(C)C)[C@H](NC(=O)c2cc(C)cc(C)c2)C1,3.5%
CC[C@H]1CN(S(=O)(=O)c2ccccc2)CC[C@H]1CC(=O)O,-2.7%[44.1 µM]
SMILES,Pf Dd2 growth
Cc1ccc(CN2C(=O)C(O)(c3c(C)[nH]c4ccccc34)c3ccccc32)cc1 (stereo unspecified),-13.9%
COc1ccc(-n2c(SCCC(C)C)nc3sc4c(c3c2=O)CC(C(C)C)OC4)cc1 (stereo unspecified),0.6%
O=C(c1ccc(N2CC3CC(C2)[C@H]2CCCC(=O)N2C3)nc1)N1CCN(C2CCCCC2)CC1 (stereo partly specified),i
COc1cccc(NC(=O)N[C@H](C)c2onc(-c3ccc(F)cc3)c2C(=O)O)c1,i
O=C1[C@H]2CN(Cc3ccc(F)c(Cl)c3)C[C@H]2C(=O)N1Cc1ccc2c(c1)OCO2,i
COc1ccc(CCNC(=O)C2CCN(S(=O)(=O)c3c(C)noc3/C=C/c3ccc(C)cc3)CC2)cc1OC,-5.2%
Cn1nc(C2CCN(C(=O)CCCc3ccccc3)CC2)c2c1CCOC2,i[5.79 µM]
O=S(=O)(c1ccc(F)cc1)N1CCC(Oc2ccc(-c3noc(C4CC4)n3)cc2)C1 (stereo unspecified),-12.0%[5.79 µM]
O=S(=O)(NCC1CCOCC1)c1cccc(F)c1,45.5%
Fc1ccc(-c2noc(-c3ncn4c3COC(c3ccccc3Cl)C4)n2)cc1 (stereo unspecified),-20.7%
COc1ccc(-c2csc3ncnc(Nc4cc(OC)cc(OC)c4)c23)cc1,i
CCN(CC)C(=O)[C@@H]1C[C@H](N)CN1C(=O)c1ccc2c(c1)OCC(=O)N2,3.2%
Cc1cc(Cl)ccc1-c1ccccc1C=O,-25.7%[44.1 µM]
Cc1ccc(C)c2c(C)c(C(=O)N3CCCC(O)(CN4CCCC4)C3)[nH]c12 (stereo unspecified),11.2µM*
COc1ccc(-c2nc(C(C)C)nc3c2CCN(C(=O)Nc2ccc(Cl)cc2)CC3)cc1,i
CCC(=O)N1CCC2(CC1)CC(N1CCN(c3ccccn3)CC1)CCO2 (stereo unspecified),-11.0%
CCC(C)Cc1nccc(C2(c3ccccc3Cl)CCNCC2)n1 (stereo unspecified),4.47µM*
CC(=O)N1Cc2ccccc2OC2(CCN(C(=O)c3ccnc(N)c3)CC2)C1,11.5%
CCOCCCNC(=O)N1CCC(Oc2ncccc2C(=O)N(C)C)C1 (stereo unspecified),-1.9%
Cc1ccc(C#N)c(N2CCCC(c3nnc(Cn4cccn4)n3C)C2)n1 (stereo unspecified),-10.1%
CN(C)c1ccc(CN2CCNc3cc(Nc4ccccc4)ncc3C2)cc1,5.62µM*

# Screening results: PubChem, National Center for Advancing Translational Sciences (NCATS)
